{"source": "PubChem BioAssay AID602163", "about": "(The Scripps Research Institute Molecular Screening Center, 2012)", "note": "Hit rate of the full screen: of about 360,000 compounds, about 1,100 (0.31%) were called active. Rule as the data show it: active = activation above about 7.5%; inactive = the rest. The sample as a whole holds a higher share of actives than the screen did.", "data": [{"system": "Methionine sulfoxide reductase A (Bos taurus)", "assay": "bovine MsrA enzyme activators, primary screen, biochemical, absorbance, HTS (AID 602163);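 also: 0% = vehicle and 100% = reference activator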", "details": "purified bovine MsrA, absorbance read-out; at 10.6 µM; stronger effect = higher value", "values": [{"smiles": "O=C(N[C@@H](Cc1c[nH]c2ccccc12)C(=O)O)OCC1c2ccccc2-c2ccccc21", "activation": "0.63% (inactive)"}, {"smiles": "CC(=O)NC(Cc1c[nH]c2ccccc12)C(=O)NCCc1ccccc1", "note": "(configuration not stated)", "activation": "-3.82% (inactive)"}, {"smiles": "CC(=O)NC(Cc1c[nH]c2ccccc12)C(=O)O", "note": "(configuration not stated)", "activation": "9.9% (active)"}, {"smiles": "NS(=O)(=O)c1cccc(NC(=O)CC23CC4CC(CC(Br)(C4)C2)C3)c1", "activation": "-2.66% (inactive)"}, {"smiles": "C#CCO[C@@H]1C[C@H](n2cnc3c(=O)[nH]c(NC(=O)C(C)C)nc32)O[C@@H]1CO", "activation": "-0.46% (inactive)"}, {"smiles": "O=C(NC1=CC(=O)c2ccccc2C1=O)c1ccccc1", "activation": "18.2% (active)"}, {"smiles": "C/C(=N\\NC(=O)c1ccc(C)cc1)C1C(=O)c2ccccc2C1=O", "activation": "-5.75% (inactive)"}, {"smiles": "COc1cc(NC(=O)c2ccccc2)c(OC)cc1NC(=O)Cc1ccccc1", "activation": "0.53% (inactive)"}, {"smiles": "O=C(CSCc1c(Cl)cccc1Cl)NN1C(=O)c2ccccc2C1=O", "activation": "-2.13% (inactive)"}, {"smiles": "O=C(COC(=O)Cc1ccc(Br)cc1)Nc1ccc(N2CCOCC2)cc1", "activation": "-1.14% (inactive)"}, {"smiles": "Cn1c(SCC(=O)N2CCCC2)nnc1-c1cccs1", "activation": "-0.73% (inactive)"}, {"smiles": "O=C(CSc1ncccn1)N1CCCC1", "activation": "-3.29% (inactive)"}, {"smiles": "O=C(CSc1n[nH]c(-c2cccs2)n1)N1CCCCC1", "activation": "8.31% (active)"}, {"smiles": "CCCCn1c(N)c(N(CC(C)C)C(=O)CSc2ccc([N+](=O)[O-])cc2)c(=O)[nH]c1=O", "activation": "-3.75% (inactive)"}, {"smiles": "COc1ccc([C@H]2CC(=O)C=C(/C=C/c3ccc(Cl)cc3)C2)cc1", "activation": "-1.21% (inactive)"}, {"smiles": "COc1ccc([C@H]2CC(=O)C=C(/C=C/c3ccccc3)C2)cc1", "activation": "8.06% (active)"}, {"smiles": "COc1ccc([C@H]2CC(=O)C=C(c3ccc(C)cc3)C2)cc1", "activation": "-3.05% (inactive)"}, {"smiles": "O=C(Nc1cccn(Cc2c(Cl)cccc2Cl)c1=O)c1ccc(Cl)cc1", "activation": "2.68% (inactive)"}, {"smiles": "CC(Sc1nnc(CNC(=O)c2ccccc2F)n1C)C(=O)Nc1nccs1", "note": "(configuration not stated)", "activation": "0.09% (inactive)"}, {"smiles": "O=C(O)c1ccccc1-c1ccccc1C(=O)Nc1nccs1", "activation": "-2.03% (inactive)"}, {"smiles": "O=C(O)c1ccccc1-c1ccccc1C(=O)NCCc1ccccc1", "activation": "-13.5% (inactive)"}, {"smiles": "O=C(O)c1ccccc1-c1ccccc1C(=O)Nc1cccc2ccccc12", "activation": "11.4% (active)"}, {"smiles": "O=C(O)c1ccccc1NC(=O)c1ccccc1-c1ccccc1C(=O)O", "activation": "7.87% (active)"}, {"smiles": "O=C(Nc1ccccc1F)c1ccccc1-c1ccccc1", "activation": "-1.97% (inactive)"}, {"smiles": "O=C(O)c1ccccc1-c1ccccc1C(=O)Nc1ccccc1Br", "activation": "-10.3% (inactive)"}, {"smiles": "N#Cc1ccc(OCCN2C(=O)NC3(CCSC3)C2=O)cc1", "note": "(configuration not stated)", "activation": "-0.26% (inactive)"}, {"smiles": "CN1CCN(Cc2c(C(=O)N3CCc4ccccc4C3)nc3ccc(Cl)cn23)CC1", "activation": "-13% (inactive)"}, {"smiles": "Cc1noc(NS(=O)(=O)c2ccc(NC(=O)C34CCC(CC3)C4)cc2)c1C", "activation": "7.83% (active)"}, {"smiles": "CC1(C)CC(=O)C(C=NCc2cccnc2)=C(O)C1", "activation": "-1.39% (inactive)"}, {"smiles": "CCN(CC)S(=O)(=O)c1ccc(OC(C)C)c(N)c1", "activation": "-3.46% (inactive)"}, {"smiles": "CCCc1c(C)nc2c(Br)cccc2c1Cl", "activation": "-2.47% (inactive)"}, {"smiles": "CN1CCN(c2ccc3c(c2)OC[C@H](Cc2ccccc2)NS3(=O)=O)CC1", "activation": "-2% (inactive)"}, {"smiles": "CC1Oc2ccccc2N(Cc2cccnc2)C1=O", "note": "(configuration not stated)", "activation": "-2.41% (inactive)"}, {"smiles": "CCOc1ccccc1NC(=O)C1CCCN(C(=O)Nc2ccccc2)C1", "note": "(configuration not stated)", "activation": "-2.87% (inactive)"}, {"smiles": "CCCCNC(=O)C1(c2ccc(OC)cc2)CCOCC1", "activation": "2.44% (inactive)"}, {"smiles": "CC(NS(=O)(=O)c1ccccc1)c1n[nH]c(=S)n1-c1ccccc1", "note": "(configuration not stated)", "activation": "-0.57% (inactive)"}, {"smiles": "COc1ccc(NC(=O)COC(=O)CNC(=O)C2CCCCC2)cc1", "activation": "-4.73% (inactive)"}, {"smiles": "COC(C/C=C/C(=O)[C@@H](C)OCc1ccccc1)OC", "activation": "5.11% (inactive)"}, {"smiles": "O=C1C(Sc2cccc(F)c2)=C[C@@]2(O)CC[C@@H](O)[C@]1(Sc1cccc(F)c1)[C@H]2O", "activation": "11.4% (active)"}, {"smiles": "C=CCn1c(SCC(=O)c2c(N)n(C)c(=O)n(C)c2=O)nc2sc(CC)cc2c1=O", "activation": "8.63% (active)"}, {"smiles": "COc1ccccc1-n1c(C)nc2cc(C(=O)NCc3ccc4c(c3)OCO4)ccc21", "activation": "-1.98% (inactive)"}, {"smiles": "COc1ccc(Cl)cc1NS(=O)(=O)c1cccc(C(=O)NC2CCC(O)CC2)c1", "note": "(configuration not stated)", "activation": "-0.8% (inactive)"}, {"smiles": "CCS(=O)(=O)c1ccc2c(c1)N(S(=O)(=O)c1ccccc1)CC(C(=O)O)O2", "note": "(configuration not stated)", "activation": "-3.49% (inactive)"}, {"smiles": "CC1=NNC(=O)C1CCC(=O)N/N=C(\\C)c1ccc(Cl)cc1", "note": "(configuration not stated)", "activation": "19.6% (active)"}, {"smiles": "O=C(NC1CCN(C(=S)Nc2ccc(Cl)cc2)CC1)C1CCCCC1", "activation": "-9.13% (inactive)"}, {"smiles": "O=C(NCCCN1CCOCC1)c1cnn2c(-c3ccccc3)cc(-c3ccccc3)nc12", "activation": "0.61% (inactive)"}, {"smiles": "COc1cccc(CNCCc2c[nH]c3ccccc23)c1OCc1ccccc1F", "activation": "7.97% (active)"}, {"smiles": "CC(=O)N(O)CCCCCNC(=O)CCC(=O)N(O)CCCCCNC(=O)CCC(=O)N(O)CCCCCNC(=O)CCC(=O)O", "activation": "8.82% (active)"}, {"smiles": "COc1ccc(Cl)cc1NS(=O)(=O)c1cccc(C(=O)NCC2CCCO2)c1", "note": "(configuration not stated)", "activation": "8.29% (active)"}, {"smiles": "Cc1ccccc1NC(=O)c1nn(-c2ccc(F)c(F)c2)ccc1=O", "activation": "0.66% (inactive)"}, {"smiles": "C/C(Cc1ccccc1)=N\\NC(=O)CNC(=O)c1ccc2c(c1)OCCO2", "activation": "-1.01% (inactive)"}, {"smiles": "COc1ccc(CCNC(=O)CN2CCC(n3nnc4cc(F)ccc43)CC2)cc1OC", "activation": "-2.2% (inactive)"}, {"smiles": "CCCCNC(=O)OCCSCCS(=O)(=O)c1ccc(Cl)cc1", "activation": "-0.48% (inactive)"}, {"smiles": "CC[C@]1(O)C[C@@H]2CN(CCc3c([nH]c4ccccc34)[C@@](C(=O)OC)(c3cc4c(cc3OC)N(C)[C@H]3[C@@](O)(C(=O)OC)[C@H](OC(C)=O)[C@]5(CC)C=CCN6CC[C@]43[C@@H]65)C2)C1", "activation": "-0.23% (inactive)"}, {"smiles": "CCN(CC(=O)Nc1ccccc1OC)C(=O)Cn1cnc2ccccc2c1=O", "activation": "-6.89% (inactive)"}, {"smiles": "COC(=O)c1c(C)cc(O)c(C)c1O", "activation": "3.54% (inactive)"}, {"smiles": "Cn1sc(NC(=O)c2ccccc2)nc1=O", "activation": "14.9% (active)"}, {"smiles": "C[C@H](NC(=O)c1ccccc1Cl)C(=O)OCC(=O)N1CCN(c2ccccc2)CC1", "activation": "1.01% (inactive)"}, {"smiles": "COc1cc(F)c(C2=CC(=O)CC(C)(C)C2)cc1F", "activation": "-3.81% (inactive)"}, {"smiles": "FC(F)(F)c1ccc(-n2cn[nH]c2=S)cc1", "activation": "4.3% (inactive)"}, {"smiles": "COc1ccc(C(CNC(=O)c2cc3c(s2)CCCC3)N2CCOCC2)cc1", "note": "(configuration not stated)", "activation": "9.37% (active)"}, {"smiles": "COc1ccc(C(CNC(=O)c2cccnc2SC)N2CCOCC2)cc1", "note": "(configuration not stated)", "activation": "-1.39% (inactive)"}, {"smiles": "COc1cc(NC(=O)COC(=O)c2ccc([N+](=O)[O-])s2)cc(OC)c1OC", "activation": "10.6% (active)"}, {"smiles": "CCOc1cccc(-n2nnnc2-c2ccc(OC)cc2)c1", "activation": "15.8% (active)"}, {"smiles": "COc1ccc(C(=O)OCC(=O)c2ccc(C)c(S(=O)(=O)N3CCOCC3)c2)cc1OC", "activation": "-4.43% (inactive)"}, {"smiles": "O=C(O)C1CCCCC1C(=O)Nc1ccc(Cl)cc1", "note": "(configuration not stated)", "activation": "9.28% (active)"}, {"smiles": "Brc1ccc(-c2n(-c3ccccn3)c3ccccc3[n+]2-c2ccccn2)cc1", "activation": "-3.31% (inactive)"}, {"smiles": "N=c1c2c3c(sc2ncn1CCCN1CCOCC1)CCCCC3", "activation": "-6.06% (inactive)"}, {"smiles": "Cc1ccc(C)c(NC(=O)CSc2nnc(Cc3cccn3C)n2-c2ccc(F)cc2)c1", "activation": "9.61% (active)"}, {"smiles": "COc1ccc(S(=O)(=O)N2CCOCC2)cc1NC(=O)CC1CC2CCC1C2", "note": "(configuration not stated)", "activation": "-3.8% (inactive)"}, {"smiles": "CCOc1ccc2nc(N3CCCN(C(=O)Nc4ccccc4C)CC3)c(C#N)cc2c1", "activation": "-1.05% (inactive)"}, {"smiles": "CC1=NNC(=O)C1CCC(=O)N/N=C\\c1ccc(Cl)c(Cl)c1", "note": "(configuration not stated)", "activation": "-2.03% (inactive)"}, {"smiles": "Nn1c(SCC(=O)Nc2ccc3c(c2)CCC3)nnc1C1CC1", "activation": "0.99% (inactive)"}, {"smiles": "CC1=NNC(=O)C1CCC(=O)N/N=C\\c1cccc(Cl)c1", "note": "(configuration not stated)", "activation": "-5.62% (inactive)"}, {"smiles": "Cc1cc(OCc2cc(C(=O)NCc3cc(C(C)C)no3)no2)cc(C)c1Cl", "activation": "-8.01% (inactive)"}, {"smiles": "O=C(Nc1c(Br)cc2c(c1Br)Cc1cc([N+](=O)[O-])ccc1-2)C(Cl)Cl", "activation": "-0.8% (inactive)"}, {"smiles": "Cn1nnnc1SCC(=O)Nc1cccc(S(=O)(=O)N2CCCCC2)c1", "activation": "-4.48% (inactive)"}, {"smiles": "O=S1(=O)C=C(SCCN2CCCC2)c2ccccc21", "activation": "3.43% (inactive)"}, {"smiles": "CCCNCc1cc(OCC)c(OCC(=O)Nc2ccccc2)cc1Br", "activation": "-1.95% (inactive)"}, {"smiles": "COc1ccc(S(=O)(=O)N2CCOCC2)cc1NC(=O)Cc1coc2cc(C)ccc12", "activation": "-1.58% (inactive)"}, {"smiles": "Nc1ccn(C2CC(O)C(CO)O2)c(=O)n1", "note": "(configuration not stated)", "activation": "-1.31% (inactive)"}, {"smiles": "O=C(NCCOc1ccccc1)N1[C@H]2CC[C@@H]1C=C(c1ccc(F)cc1OCc1ccccc1)C2", "activation": "-0.63% (inactive)"}, {"smiles": "O=C(c1ccco1)N1CCN(Cc2cccc(C(F)(F)F)c2)CC1", "activation": "7.76% (active)"}, {"smiles": "O=c1onc(-c2cccs2)n1Cc1ccccc1", "activation": "-2.25% (inactive)"}, {"smiles": "CCOC(=O)C(C)n1cnc2c(nnn2-c2cccc(OC)c2)c1=O", "note": "(configuration not stated)", "activation": "-0.63% (inactive)"}, {"smiles": "Cc1nc(NNC(=O)c2ccccc2)cc(-c2ccccc2)n1", "activation": "1.76% (inactive)"}, {"smiles": "C=C(C)C1CC=C(C)/C(=N\\NC(=O)CNc2ccccc2OC)C1", "note": "(configuration not stated)", "activation": "-4.34% (inactive)"}, {"smiles": "C=CCn1c(SCC(=O)/C(C#N)=C(\\C)N)nc2sc(C)c(C)c2c1=O", "activation": "-12.1% (inactive)"}, {"smiles": "COC(=O)C1(O)CC(C(C)C)=NN1C(=O)c1ccc(Cl)cc1", "note": "(configuration not stated)", "activation": "-2.59% (inactive)"}, {"smiles": "O=C(Nc1ccc(S(=O)(=O)Nc2ncccn2)cc1)C12CC3CC(CC(C3)C1)C2", "activation": "-5.78% (inactive)"}, {"smiles": "COc1ccccc1NC(=O)CCN1CCN(c2ccc(Cl)cc2)CC1", "activation": "-3.09% (inactive)"}, {"smiles": "CCn1c(C)nc2c1C(=O)c1ccccc1C2=O", "activation": "6.51% (inactive)"}]}]}
